PubChem BioAssay AID1852 (Sanford-Burnham Center for Chemical Genomics, 2009)
Out of some 2,500 compounds screened, about 1,100 (44%) were called active.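 Rule for the calls: active = inhibition above 50% at 4 µM in the single-point screen; inactive = inhibition of 50% or less.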 The set was probably picked from earlier hits. This is one part of the list.

Experiment: blockers of TNF-a NF-kB luciferase induction – cell-based, HEK293T NF-kB-Luc, luminescence, selectivity assay for NOD1/NOD2 signaling inhibitor project, primary screen (AID 1852)
Conditions: TNF-a induced, 14 h, at 4 µM, active compounds read high

SMILES | inhibition
COc1ccc(OC)c(CCNC(=O)Cn2nc(C)c3c(C)n(-c4ccc(C)cc4)nc3c2=O)c1 | 69.7% (active)
CCn1c(Oc2ccccc2F)nc2c1c(=O)n(C)c(=O)n2C | 69.1% (active)
CCOc1ccc(-c2csc(/C(C#N)=C\c3ccc(O)c([N+](=O)[O-])c3)n2)cc1 | 0.4% (inactive)
Cc1cccc(N2CCN(C(=O)C3CCN(c4ncnc5c4nc4n5CCCCC4)CC3)CC2C)c1 (stereo not drawn) | 33.7% (inactive)
COc1ccc(-n2c(C)c([N+](=O)[O-])c3ccc(O)c(CN(C)C)c32)cc1 | 84.4% (active)
O=S(=O)(c1ccc(Cl)cc1)c1snnc1-c1ccccc1 | 44.1% (inactive)
O=C(O)CCSc1nnc(-c2ccc3c(c2)OCO3)o1 | 64.7% (active)
COc1ccc(C)cc1NC(=O)c1sc2ncnc(N3CCN(c4ccccn4)CC3)c2c1C | -10% (inactive)
Cc1ccc(-n2c(O)c(/C=C3/C(c4ccccc4)=Nc4ccccc43)c(=O)[nH]c2=O)cc1 | 28.1% (inactive)
COc1ccc(-c2cc(=O)oc3cc(OC(=O)C4CCCCC4)c(Cl)cc23)cc1 | 95.3% (active)
CCCCn1c(SCC(=O)Nc2nnc(CC)s2)nc2c1c(=O)n(C)c(=O)n2C | 51.6% (active)
CC(=O)c1ccc(NC(=O)c2noc3c2CCC3)cc1 | 35.4% (inactive)
CCc1nn2cc(C(=O)c3cc(Cl)ccc3O)cnc2c1-c1ccc(F)cc1 | -6% (inactive)
O=c1cc(C(F)(F)F)nc(SCc2cccc3ccccc23)[nH]1 | 61.3% (active)
Cc1cc(/C=N/Nc2nc(N)ncc2[N+](=O)[O-])c(C)n1-c1ccccc1F | 26.6% (inactive)
O=C(Cn1ncc(Cl)c(Cl)c1=O)c1ccc(Cl)cc1 | 75.4% (active)
Nc1ccc(Oc2cccc(Oc3ccc(N)cc3)c2)cc1 | 54.8% (active)
Cc1nc(N2CCC(C(N)=O)CC2)c2c(-c3cccs3)csc2n1 | 57.4% (active)
Cc1cc(C(=O)CCl)c(C)n1CCc1ccc(Cl)cc1 | 21.1% (inactive)
O=C(CCS(=O)(=O)c1ccccc1)Nc1cccc(-c2nc3ccccc3s2)c1 | 59.9% (active)
CC1=C(C(=O)OCc2ccc3c(c2)OCO3)C(c2ccc(Cl)cc2)NC(=O)N1 (stereo not drawn) | 102% (active)
Cc1cc(C)c(C(=O)/C=C/c2ccc(C(C)C)cc2)c(=O)[nH]1 | 72.7% (active)
O=C(O)CCC(=O)c1ccc2ccc3cccc4ccc1c2c34 | 50% (active)
O=C1C(Cl)=C(Nc2ccccc2)C(=O)c2ccccc21 | -83.5% (inactive)

SMILES | inhibition
CC1(C)CC(N2CCCC2)=CC(=[N+]2CCCCCC2)C1 | 34% (inactive)
COc1ccc(NC(=O)c2ccc(-c3ccccc3)cc2)cc1NS(=O)(=O)c1ccc(F)cc1 | 59.9% (active)
Cc1ccccc1CN(CC(=O)Nc1cccc([N+](=O)[O-])c1)S(=O)(=O)c1ccc(Cl)cc1 | -15.8% (inactive)
CCN1CCN(Cc2ccc(NC(=O)c3ccc(C)c(NC(=O)c4ccno4)c3)cc2C(F)(F)F)CC1 | -16.6% (inactive)
COc1ccc(-c2csc3ncnc(N4CCN(c5ccccc5[N+](=O)[O-])CC4)c23)cc1 | -57.1% (inactive)
COc1ccc(C(=O)CN2C(=O)c3ccccc3S2(=O)=O)cc1 | 92.1% (active)
Cc1ccc(CNc2ncnc(N)c2[N+](=O)[O-])cc1 | 36.2% (inactive)
Cc1ccc(N=c2oc3cc(O)ccc3cc2C(N)=O)cc1 | 72.5% (active)
COCCCNC(=O)c1sc2ncnc(N3CCc4ccccc4C3)c2c1C | 44.9% (inactive)
CCn1nc(C)c(NC(=O)/C=C/c2ccc(OC)c(COc3ccc(Br)cc3)c2)c1C | 38.5% (inactive)
Cc1c(O)ccc2c(-c3ccccc3)cc(=O)oc12 | 30.3% (inactive)
COc1ccc(CN(C)Cc2nc(Cc3cccc(F)c3)no2)c2cccnc12 | 48.3% (inactive)
Cc1cccc(C(=O)NNC2=C(C(=O)C(F)(F)F)CCC2)c1O | 93.3% (active)
CCOc1cc(C=C(C(=O)OC)C(=O)OC)ccc1OCc1ccc([N+](=O)[O-])cc1 | 7.6% (inactive)
Cc1c(C(=O)N2CCN(Cc3ccc4c(c3)OCO4)CC2)sc2ncnc(N3CCN(c4ccccc4)CC3)c12 | 98.5% (active)
COc1ccc(Nc2cc(Nc3cc(OC)c(OC)c(OC)c3)ncn2)cc1 | 59.9% (active)
N#Cc1cccc(NC(=O)COC(=O)c2ccccc2C(=O)c2ccc(Cl)c([N+](=O)[O-])c2)c1 | 83.2% (active)
CCOC(=O)c1sc(NC(=O)c2cc(-c3ccccc3C)nc3ccccc23)c(C#N)c1C | 92.5% (active)
Clc1ccc(-c2csc3ncnc(NCCN4CCOCC4)c23)cc1 | 60.1% (active)
Cc1cccc(-c2nnc(NC(=O)c3ccc(Cl)cc3)o2)c1 | 102% (active)
CCc1ccn2cc(-c3ccc4c(c3)OCO4)nc2c1 | 23% (inactive)
O=C(Nc1ccccc1C(=O)O)c1cccc(NS(=O)(=O)c2ccc(Br)cc2)c1 | 55.5% (active)
Nc1ncnc(N2CCc3ccccc32)c1[N+](=O)[O-] | 99.8% (active)
CC(C)N1C(=O)/C(=C/c2nc3ccccc3c(=O)n2-c2ccccc2)c2ccccc21 | 43.6% (inactive)

SMILES | inhibition
Cc1ccc(Nc2nc3nonc3[nH]c2=O)cc1Cl | -23% (inactive)
CC(=O)Cn1ncc(Br)c(Br)c1=O | 95% (active)
Cc1ccc(O)c(C(=O)c2cc(C#N)c3nc4ccccc4n3c2)c1 | 33% (inactive)
N#Cc1c(-c2ccccc2)nc(SCc2cccc(C(F)(F)F)c2)[nH]c1=O | -14.5% (inactive)
COc1ccccc1C1/C(=C(/O)c2ccc(OC(C)C)cc2)C(=O)C(=O)N1c1cc(C)on1 (stereo not drawn) | 35.4% (inactive)
Cc1ccc(-c2nc3cccnc3s2)cc1NS(=O)(=O)c1ccc2c(c1)OCCO2 | 27.3% (inactive)
c1ccc(-c2csc(Nc3ccc4c(c3)OCCO4)n2)cc1 | -211% (inactive)
CCS(=O)(=O)c1ccc2oc(SCC(=O)NC3CCCC(C)C3C)nc2c1 (stereo not drawn) | 15.3% (inactive)
O=C(O)c1c(NC(=O)c2cccc3ccccc23)sc2c1CCC2 | 53.9% (active)
CCSc1nc2c(c(=O)[nH]c(=O)n2C)n1C/C=C(/C)Cl | 11.6% (inactive)
Cc1ccccc1C(=O)Nc1ccc(-c2nc3ccc(C(=O)c4ccccc4)cc3[nH]2)cc1 | 38.3% (inactive)
COc1ccccc1C(=O)Nc1nc(-c2ccc(S(=O)(=O)N3CCOCC3)cc2)cs1 | 99.6% (active)
Cc1ccc(S(=O)(=O)N2C(=O)/C(=C3\SC(=S)NC3=O)c3ccccc32)cc1 | 82.3% (active)
Cc1cc(C(=O)Nc2nc(-c3ccccn3)cs2)ccc1[N+](=O)[O-] | -1% (inactive)
COc1cc(C(=O)Nc2sc3c(c2C(=O)NCc2ccco2)CCCC3)cc(OC)c1OC | -39.2% (inactive)
CCCCCCc1cc2cc(S(=O)(=O)c3ccc(F)c(Cl)c3)c(=O)oc2cc1O | 38.7% (inactive)
Cc1cccc(N2CCN(C(=S)NCCc3ccccc3)CC2)c1C | -31.3% (inactive)
O=C(O)c1cccc(N/N=C/c2cccc3ccccc23)c1 | 54.1% (active)
CC(=O)N(Cc1ccc(F)cc1)C1=C(NCc2ccccc2)C(=O)c2ccccc2C1=O | 91.2% (active)
C/C(=N\NC(=O)c1c(C)nc2ccccn12)c1ccc(O)cc1O | 69.2% (active)
Cc1sc2nc(-c3ccccn3)[nH]c(=O)c2c1-c1ccccc1 | 37.1% (inactive)
COc1ccc2c(C)nc(Nc3nc(-c4ccccc4)cc(=O)[nH]3)nc2c1 | 42.1% (inactive)
CCOc1ccc(NC(=O)c2ccc(CN3CCc4ccccc4C3)cc2)cc1 | 3% (inactive)
CCC(Cc1ccccc1)NS(=O)(=O)c1ccc2c(c1)NC(=O)C(C)S2 (stereo not drawn) | -1.2% (inactive)

SMILES | inhibition
COc1ccc(-n2c(Cc3cccn3C)nnc2SCC(=O)Nc2cccc(F)c2)cc1 | 59.1% (active)
COc1ccc(Nc2nc(C(=O)N3CCc4ccccc4C3)cs2)cc1 | 20.3% (inactive)
CCN1/C(=C/c2ccc3cc(C)ccc3[n+]2CC)Sc2cc(C)ccc21 | 48.9% (inactive)
NC(=S)N/N=C\c1c(OCc2ccccc2Cl)ccc2ccccc12 | 66% (active)
O=C(Nc1cccc([N+](=O)[O-])c1)c1ccc2ccccc2c1O | 32.8% (inactive)
Cc1cc(C(=O)CSc2nnc(-c3cccs3)o2)c(C)n1-c1ccccc1 | 53.4% (active)
COc1ccc(C2=Nn3c(nnc3-c3ccncc3)SC2)cc1 | 70.4% (active)
O=C(O)c1cccc(S(=O)(=O)Nc2ccccc2Cc2ccccc2)c1 | 14.3% (inactive)
COc1ccc(CNC(=O)c2c(C)oc3c2C(=O)c2ccccc2C3=O)cc1 | 100% (active)
O=c1[nH]c(CCl)nc2cc(-c3ccc(F)cc3)sc12 | 28.3% (inactive)
COc1ccc(C)cc1NC(=O)CN(C)S(=O)(=O)c1ccc2c(c1)c(=O)n(C)c(=O)n2C | 19.7% (inactive)
S=C(N/N=C/c1ccc2ncccc2c1)Nc1cccnc1 | 29.3% (inactive)
COc1cc(/C=N/NC(=O)c2cc(-c3ccc4c(c3)OCO4)n[nH]2)ccc1O | 55.4% (active)
COc1ccccc1NC(=O)c1cc2cc(Br)ccc2cc1O | 82.6% (active)
CCOc1ccccc1N1CCN(C(=O)c2cc(-c3cc(OC)ccc3OC)nc3ccccc23)CC1 | 1.3% (inactive)
Cn1nnnc1Sc1ncnc2scc(-c3ccccc3)c12 | 22.8% (inactive)
CCc1nc2ccccc2c(C(=O)OCC(=O)Nc2cccc(S(=O)(=O)N3CCOCC3)c2)c1C | -0.6% (inactive)
CC(C)=CCc1c(O)cc2oc3c(CC=C(C)C)c(O)c(O)c(CC=C(C)C)c3c(=O)c2c1O | 15.6% (inactive)
Oc1ccc(N=Nc2ccccc2C(F)(F)F)c2cccnc12 | 20.4% (inactive)
Nc1[nH]nc2ncc3cc4ccccc4nc3c12 | 36.8% (inactive)
COC(=O)C1CCCCN1C(=O)c1cc(COc2cccc3cnccc23)on1 (stereo not drawn) | 53.1% (active)
